Calls of active or inactive are those of the source.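 Rule for the calls: active = inhibition above 20% together with a positive visual image hit; inconclusive = visual image hit but inhibition not above 20%; inactive = no visual image hit.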

The nature of this experiment: inhibitors of TNFa-induced NFkB p65 translocation, primary screen, imaging, HUVEC, MLSMR starter and 10KST1 sets (AID 438).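 For inhibition: signal is the nuclear over cytoplasmic p65 intensity ratio per well.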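 Note: compound added about 3h40 before a 20 min TNFalpha stimulation.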 The settings on record: HUVEC TNFa-induced p65 nuclear translocation; cell count: measured here: nuclei count (cytotoxicity indicator), at 2.08 µM; inhibition: at 2 µM, stronger effect = higher value, 0% TNFa-plus-vehicle, 100% no-TNFa wells.
As to `CCN(C(C)=O)c1nnc(CSc2nc3ccccc3s2)s1`, the inhibition (as a rule, the change of the read-out against control, counted positive when it falls) was -15.2% (inactive) and the cell count came out at 531.
For the molecule `CC(=O)NC1(C(F)(F)F)NC(=O)N(CC(C)C)C1=O` (stereo not given), the inhibition was 4% (inactive) and the cell count was determined as 359.
The like results for `CCOc1ccc2nc(Nc3nc4c(c(=O)[nH]3)CCC4)nc(C)c2c1` were, in that order, 0.8% (inactive) and 612.
The like results for `CCOC(=O)N1CCC(NC(=O)CCC(=O)N2CC(C)Oc3ccc(Cl)cc32)CC1` (stereo not given) were, in that order, 12.5% (inactive) and 326.
In the case of `Cc1ccccc1C(=O)NC1CCN(Cc2nnnn2Cc2ccccc2)CC1`, the inhibition was -30.6% (inactive) and the cell count worked out at 551.
The like results for `Cc1ccc2c(c1)CCCN2C(=O)C1CCCO1` (stereo not given) were, in that order, -6.4% (inactive) and 354.
In the case of `CCCCc1ccc(NC(=O)C2CCCO2)cc1` (stereo not given), the cell count is 387 and the inhibition was -1.8% (inactive).
Consider `CC(=O)c1cccc(NC(=O)NCc2ccccn2)c1`, for which the inhibition was -6.1% (inactive) and the cell count was found to be 655.
The like results for `Cc1ccc(OC(=O)CCC(=O)OCCCC(F)(F)C(F)(F)F)cc1` were, in that order, -3% (inactive) and 403.
The like results for `O=C(CSc1nc2ccccc2o1)NC(=O)NCc1ccco1` were, in that order, -1.8% (inactive) and 342.
The like results for `Cc1ccccc1CN1CCN(C(=O)c2cccc(F)c2)CC1` were, in that order, -13% (inactive) and 284.
With `CCOC(=O)C1=C(C)NC(=O)NC1c1ccc(Br)s1` (stereo not given), the cell count was 516 and the inhibition is 1.2% (inactive).
In the case of `COc1cccc(C(=O)n2cnnc2N)c1OC`, the cell count came out at 391 and the inhibition is -2.4% (inactive).
The like results for `CN(C)S(=O)(=O)c1ccc(S(=O)(=O)N(Cc2ccco2)Cc2ccccc2Cl)cc1` were, in that order, 478 and 4% (inactive).
Regarding `CCOc1ccc(S(=O)(=O)Nc2cccc(Cl)c2)cc1`, the inhibition is -2.9% (inactive) and the cell count was determined as 376.
The like results for `CN(C)CCCN1C(=O)c2oc3ccc(Cl)cc3c(=O)c2C1c1cccnc1` (stereo not given) were, in that order, -3.3% (inactive) and 611.
The like results for `COc1ccccc1N1CCN(Cc2nnnn2CCc2ccccc2)CC1` were, in that order, -3.1% (inactive) and 497.
On to `COc1ccc(-c2noc(COc3ccc(Cl)c(C)c3)n2)cc1`, for which the inhibition is 11.9% (inactive) and the cell count was determined as 553.
The like results for `CN(CC(=O)Nc1sccc1C#N)C1CCCCC1` were, in that order, -7.3% (inactive) and 723.
`COc1ccccc1-c1cc2nc(C)c(CCC(=O)NCc3ccco3)c(C)n2n1`: the inhibition was -7.7% (inactive) and the cell count came to 688.
As to `Cc1cc(C)c2cc3c(ccn3C3OC[C@H](O)[C@H](O)[C@H]3O)cc2n1` (stereo not given in full), the cell count was 699 and the inhibition was -21.8% (inactive).
The like results for `CCOc1cc(NC(=O)c2ccccn2)c(OCC)cc1NC(=O)CC(C)C` were, in that order, 609 and -11.5% (inactive).
The like results for `COc1ccc(S(=O)(=O)N(CCN2CCOCC2)Cc2cc(OC)ccc2OC)cc1` were, in that order, 426 and 8.5% (inactive).
The like results for `CC1(C)CC(=O)CC(C)(C)N1OC(=O)c1ccccn1` were, in that order, 362 and 1% (inactive).
`Nc1ccc(-n2c(N)c(C(=O)NCc3ccc4c(c3)OCO4)c3nc4ccccc4nc32)cc1`: the inhibition is -17.4% (inactive) and the cell count is 334.
As to `CC12CCC(C(=O)O)(c3nc(C#N)c(C#N)nc31)C2(C)C` (stereo not given), the cell count is 437 and the inhibition was -4.7% (inactive).
The like results for `CN(C)c1ccc(C(=O)OCC(=O)NC2CCCCC2)cc1` were, in that order, 548 and -0.3% (inactive).
The like results for `CCOC(=O)N1CCN(Cc2nc3c(c(=O)[nH]c(=O)n3C)n2Cc2cc(C)ccc2C)CC1` were, in that order, 693 and -2.2% (inactive).
As for `C#CC1(O)CC(C)N(C)C(C)C1` (stereo not given), the cell count amounted to 266 and the inhibition is -0.3% (inactive).
The like results for `O=C(CN(CC1CCCO1)C(=O)CCC(=O)Nc1ccccn1)NCC1CCCO1` (stereo not given) were, in that order, 634 and -1.6% (inactive).
On to `CC(=O)c1ccc2c3c(cccc13)C(=O)N(c1c(C)nn(C)c1C)C2=O`, for which the cell count stood at 655 and the inhibition is -4.4% (inactive).
The like results for `CC(C)[C@H](NC(=O)NCc1ccc(Cl)cc1)C(=O)O` were, in that order, 190 and -16.4% (inactive).
The like results for `COc1ccc(-n2c(Cc3cccn3C)nnc2SCC(=O)Nc2cccc(Cl)c2)cc1` were, in that order, 583 and 36.1% (active).
As to `COC(=O)/C=c1\sc2ncnn2c1=O`, the cell count was 286 and the inhibition was -11% (inactive).
The like results for `COCc1nnc(NC(=O)c2ccc(NC(C)=O)cc2)s1` were, in that order, 684 and -12.6% (inactive).
With `Cc1cc(/C=N/n2cnnc2)c(C)n1-c1cccc(Cl)c1`, the inhibition was 4.7% (inactive) and the cell count stood at 567.
The like results for `C=CCNC(=O)C1CC(=O)N(c2ccc(OCC(=O)Nc3ccc(OC)cc3)cc2)C1` (stereo not given) were, in that order, 0.7% (inactive) and 393.
The like results for `Cc1cc2c(cc(C(=O)OCC(=O)NCc3cccs3)n2C(C)C)o1` were, in that order, 9.9% (inactive) and 379.
The like results for `COc1ccc(C)cc1C(=O)CCC(=O)Nc1ccccc1N1CCOCC1` were, in that order, 8.3% (inactive) and 382.
As for `CC(C)(C)c1ccc(-c2nnc(SCCC#N)n2C2CCCC2)cc1`, the cell count amounted to 410 and the inhibition was 5.5% (inactive).

The values above are taken from PubChem BioAssay.
